Screening results: PubChem, National Center for Advancing Translational Sciences (NCATS)
Only some compounds are listed: those with a hit (about 21% of all), similar ones and a draw of the others.
DT40 TDP1 CPT: growth inhibition of DT40 Tdp1-/-;hTDP1 cells with camptothecin (screen for TDP1 inhibitors); chicken DT40 Tdp1-/-;hTDP1 cells + 20 nM CPT, ATP luminescence, 48 h; Potency, µM (titrated, usually from 46.2 µM), usual class: inhibitors; actives 12% (n = 420,000); AID 686979; also: nearly all actives have a fitted effect of over 55% in size
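Chicken DT40 Tdp1-/- cells complemented with human TDP1, 400 cells/well, exposed to compounds plus 20 nM camptothecin for at least 48 h at 37 C; viability read as ATP content by CellTiter-Glo luminescence.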
IL1B secr inh: inflammasome signaling inhibition, IL-1 beta readout; actives 4.7% (n = 360,000); AID 743279; activity change, % at 57.5 µM; THP-1 LPS/ATP IL-1B secretion, AlphaLISA, 16 h; stronger effect = lower value; in the data active = activity change below about -50%; inconclusive = mostly about -30% to -49%
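Secreted IL-1B measured by AlphaLISA bead assay after 16 h compound exposure of THP-1 cells; compounds (final up to 57.5 uM) added 1 h before LPS (250 ng/mL) and ATP (1.25 mM) stimulation; lower signal means less secretion.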
DRD3 agonist: D3 dopamine receptor (human) agonism; P35462; D3R DiscoveRx beta-arrestin cells, luminescence, 90 min; max activation, %; actives 0.58% (n = 410,000); in the data active = max activation above about 30%
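Agonist mode: compounds and dopamine controls were applied to plated cells for 90 min at 37 degrees C after an overnight attachment at 1500 cells/well. Luminescent read-out followed 30 - 60 minutes at room temperature with DiscoveRx detection reagent.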
D3 antag: D3 dopamine receptor (human) antagonism; max response, negative = inhibition, %; actives 2.5% (n = 360,000); AID 652054; D3R cells, DiscoveRx beta-arrestin luminescence, antagonist mode; stronger effect = lower value; in the data active = max response below about -50%; inconclusive = no clear call, values can overlap the other calls
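Cells expressing the human receptor were seeded at 1500 cells/well, incubated overnight at 37 degrees C in 5% CO2, then exposed to library compounds with dopamine controls for 90 minutes at 37 degrees C before luminescent detection.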
TDP1 cell noCPT: qHTS for Inhibitors of human tyrosyl-DNA phosphodiesterase 1 (TDP1): qHTS in cells in absence of CPT. actives 15% (n = 420,000). AID 686978, 2013. DT40 Tdp1-/- hTDP1 cells, no CPT, ATP luminescence, 48 h. Potency, µM (top dose mostly 46.2 µM), usual class: inhibitors; also: nearly all actives have a fitted effect of over 55% in size
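Readout: luminescence from CellTiter-Glo after 30 min in the dark at RT. Cells: DT40 Tdp1-/- with stable hTDP1, 400/well. Exposure: compounds alone, ≥48 hr, 37 °C.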
ClpP mod: qHTS Assay for Activators of ClpP; ATP-dependent Clp protease proteolytic subunit (Bacillus subtilis (strain 168)), P80244; purified B. subtilis ClpP, FRET peptide cleavage, 20 min; Potency, µM (doses to about 57.5 µM); actives 1.9% (n = 340,000); AID 651965, 2013; active = well fitted falling curve with a large enough effect; inconclusive = small, poorly fitted or top-dose-only effect; inactive = no such curve, though single readings can be large or run the other way; also: the source files actives as falling curves though it sought activators and does not explain the sign; nearly all actives have a fitted effect of over 65% in size
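ClpP 10 microg/mL final, pH 8 Tris/KCl buffer with BSA, glycerol, Tween-20; compound pinned in; FRET-FV substrate; RT 20 min; Ex320/Em430; ΔFRET vs ADEP 5.8 microM, DMSO, no enzyme.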
Each line names hits and unclear results; the compound was inactive in the other large screens; ! = a repeat was not active. Unless noted, calls follow the shape of the dose curve; as a rule, active = well fitted inhibition curve with a large enough effect; inconclusive = small, poorly fitted or top-dose-only effect; inactive = flat fitted curve, though single readings scatter.

CC(C)(C)NC(=O)Nc1ccc(Cn2cc(C(F)(F)F)ccc2=O)cc1	DT40 TDP1 CPT 21µM, TDP1 cell noCPT inconclusive (no result: ClpP mod)
Cc1cccc(C)c1N1C(=O)c2ccccc2NC(=O)C1C(=O)NCc1ccco1 (stereo not drawn)	none
O=S(=O)(c1ccc2ccccc2c1)N1CCN=C1SCc1cccnc1	DT40 TDP1 CPT 23µM, TDP1 cell noCPT inconclusive
Cc1ccc(CNC(=O)COC(=O)c2ccc(Cl)c(N)c2)cc1	DT40 TDP1 CPT 23µM
CCOC(=O)c1c(NC(=O)c2cc(-c3ccc(Br)cc3)on2)sc(C)c1C	none (no result: IL1B secr inh, D3 antag)
C[C@@H]1CN([C@@H](C)CO)C(=O)CCCn2nncc2CO[C@H]1CN(C)S(=O)(=O)c1cccc(C#N)c1	none
Cc1ccccc1OCCC(=O)OCC(=O)N1CCN(S(=O)(=O)c2ccc(Cl)cc2)CC1	none
CCN1CCN(CCC(=O)Nc2ccc(F)c(F)c2)CC1	none
COc1ccc2cc(C(c3nnnn3CCc3ccccc3)N3CCC(O)CC3)c(=O)[nH]c2c1 (stereo not drawn)	none
CC(=O)c1c(C)[nH]c(C(=O)CSc2nnc(C3CCCCC3)n2N)c1C	DT40 TDP1 CPT 18µM, TDP1 cell noCPT 13µM
O=c1c2sccc2nc(SCc2cc(=O)n3cc(Br)ccc3n2)n1Cc1ccccn1	DT40 TDP1 CPT 21µM, IL1B secr inh -53, TDP1 cell noCPT 21µM
N#Cc1c(N)c2ccccn2c1C(=O)c1ccc(Br)cc1	DT40 TDP1 CPT inconclusive, TDP1 cell noCPT inconclusive
Cc1cc(Cl)c(S(=O)(=O)NC2CCCCC2)cc1OCC(=O)Nc1nncs1	DT40 TDP1 CPT 26µM, TDP1 cell noCPT 23µM
OCCC1CN(Cc2cnc(-c3ccccc3)s2)CCN1C1CCCC1 (stereo not drawn)	IL1B secr inh -81 (no result: ClpP mod)
CCCCN(C(=O)CCSc1ccc(F)cc1)c1c(N)n(Cc2ccccc2)c(=O)[nH]c1=O	none
COC(=O)[C@]12CCCCC=C1N(Cc1ccccc1)C(=O)[C@H](CC(=O)NCc1ccc(OC)c(OC)c1)C2	DT40 TDP1 CPT 23.1µM, TDP1 cell noCPT 23.1µM
CC1(C)CC2CC(C)(CN2C(=O)COC(=O)c2cc(Cl)cc(Cl)c2N)C1 (stereo not drawn)	DT40 TDP1 CPT inconclusive, TDP1 cell noCPT inconclusive, ClpP mod 32µM
Cc1ccc(NC(=O)c2ccc(CNS(=O)(=O)c3cccc(C(F)(F)F)c3)cc2)cc1	none
O=C1CC2(CCN(C(=O)COc3ccccc3)CC2)Oc2ccccc21	TDP1 cell noCPT inconclusive (no result: ClpP mod)
CCN(CC)CCN(C(=O)C1=COCCO1)c1nc2cc(C)cc(C)c2s1	DT40 TDP1 CPT inconclusive, TDP1 cell noCPT inconclusive
Cc1nn(CC(=O)NC2CCCCC2)c(C)c1[N+](=O)[O-]	none
CCOC(=O)c1c(C)sc(-c2c(-c3ccc(OC)c(F)c3)[nH]c3c2c(=O)[nH]c(=O)n3C)c1O	DT40 TDP1 CPT 16µM, TDP1 cell noCPT 16µM (no result: IL1B secr inh, D3 antag)
CCc1ccc(CNC(=O)C2COc3ccc(OC)cc3C2)cc1 (stereo not drawn)	none (no result: IL1B secr inh, D3 antag)
NC(N)=NCc1cccc(I)c1	DT40 TDP1 CPT 6.5µM, TDP1 cell noCPT 2.9µM
COc1ccc(/C=C(\C#N)C(=O)OCC(=O)Nc2c(C)cccc2C(C)C)cc1	none
c1ccc2c(CCc3c[nH]c4ccccc34)ccnc2c1	DT40 TDP1 CPT 13µM, TDP1 cell noCPT 16µM (no result: IL1B secr inh, DRD3 agonist, D3 antag)
CN(C)c1ccc(/C=C/c2ccnc3ccc(Br)cc23)cc1	DT40 TDP1 CPT 5.6µM, TDP1 cell noCPT 5.6µM (no result: IL1B secr inh, DRD3 agonist, D3 antag)
COc1ccc(CCN2CC(C(=O)NCc3cn(C)nc3C)CCC2=O)cc1 (stereo not drawn)	none
CC(C)(C)c1ccc(C(=O)CSc2nc3ccccc3c(=O)[nH]2)cc1	DT40 TDP1 CPT 2.8µM, DRD3 agonist 34, TDP1 cell noCPT 2.8µM
N#CC(C#N)=Cc1ccc(NC(=O)c2ccc(Br)cc2)cc1	DT40 TDP1 CPT 20.6µM, IL1B secr inh inconclusive, TDP1 cell noCPT 16.4µM (no result: ClpP mod)
COc1ccc(CN2COc3ccc4c(C)cc(=O)oc4c3C2)cc1	none (no result: DT40 TDP1 CPT, IL1B secr inh, D3 antag, TDP1 cell noCPT)
CCOc1ccc(NC(=O)c2sc3nc(N4CCOCC4)c4c(c3c2N)CCCC4)cc1	DT40 TDP1 CPT inconclusive, TDP1 cell noCPT inconclusive, ClpP mod inconclusive
CCOc1ccc2[nH]c(C)c(CN3CCN(C)CC3)c(=O)c2c1	none
COc1ccc(NC(=O)C[C@H]2C(=O)N(C3CCCCC3)C[C@@H]2CSC)cc1	TDP1 cell noCPT inconclusive
CC(C)CSc1oc(-c2ccco2)nc1S(=O)(=O)c1ccc(Br)cc1	DT40 TDP1 CPT inconclusive, TDP1 cell noCPT inconclusive, ClpP mod inconclusive (no result: IL1B secr inh, D3 antag)
Cc1cccc(N(CC(=O)NC2CCCC2)C(=O)CCC(=O)Nc2cc(C)on2)c1	DRD3 agonist 32
FC(F)(F)c1cc(CCN2CCNC[C@@H]2CC2CCCCC2)cc(C(F)(F)F)c1	DT40 TDP1 CPT 23.1µM, IL1B secr inh -101.4, TDP1 cell noCPT inconclusive
CCC(=O)N1CCc2cc(S(=O)(=O)NCCC(=O)NCc3ccc(OC)cc3)ccc21	DT40 TDP1 CPT inconclusive, TDP1 cell noCPT inconclusive (no result: IL1B secr inh, D3 antag)
CC(CNC(=O)COC(=O)c1ccco1)c1ccccc1 (stereo not drawn)	none
Cc1cccc(NC(=O)c2ccoc2C)n1	ClpP mod 28µM
